From the supplement of paper PMC12067093, “Discovery and optimisation of a covalent ligand for TRIM25 and its application to targeted protein ubiquitination” (Chemical Science, 2025)
Targets with the largest changes are over-represented here; the source holds about 21,000 in all.

compound: Cc1cc(ccc1-c1ccccc1)C(=O)N1CCCN(CC1)C(=O)CCl [compound 10]; experiment: probe-labelled cysteine peptide fold change vs DMSO (competition) (log2 fold change); higher = less target engagement (more negative = stronger competition); conditions: 10 µM; THP-1; incubation time: 4 h
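Note: competitive profiling in live THP-1 cells: cysteine peptides tagged with an iodoacetamide desthiobiotin (IA-DTB) probe, intensity after compound treatment relative to DMSO-treated cells.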

UniProt Q14151, sequence (Q14151 whole entry, looked up): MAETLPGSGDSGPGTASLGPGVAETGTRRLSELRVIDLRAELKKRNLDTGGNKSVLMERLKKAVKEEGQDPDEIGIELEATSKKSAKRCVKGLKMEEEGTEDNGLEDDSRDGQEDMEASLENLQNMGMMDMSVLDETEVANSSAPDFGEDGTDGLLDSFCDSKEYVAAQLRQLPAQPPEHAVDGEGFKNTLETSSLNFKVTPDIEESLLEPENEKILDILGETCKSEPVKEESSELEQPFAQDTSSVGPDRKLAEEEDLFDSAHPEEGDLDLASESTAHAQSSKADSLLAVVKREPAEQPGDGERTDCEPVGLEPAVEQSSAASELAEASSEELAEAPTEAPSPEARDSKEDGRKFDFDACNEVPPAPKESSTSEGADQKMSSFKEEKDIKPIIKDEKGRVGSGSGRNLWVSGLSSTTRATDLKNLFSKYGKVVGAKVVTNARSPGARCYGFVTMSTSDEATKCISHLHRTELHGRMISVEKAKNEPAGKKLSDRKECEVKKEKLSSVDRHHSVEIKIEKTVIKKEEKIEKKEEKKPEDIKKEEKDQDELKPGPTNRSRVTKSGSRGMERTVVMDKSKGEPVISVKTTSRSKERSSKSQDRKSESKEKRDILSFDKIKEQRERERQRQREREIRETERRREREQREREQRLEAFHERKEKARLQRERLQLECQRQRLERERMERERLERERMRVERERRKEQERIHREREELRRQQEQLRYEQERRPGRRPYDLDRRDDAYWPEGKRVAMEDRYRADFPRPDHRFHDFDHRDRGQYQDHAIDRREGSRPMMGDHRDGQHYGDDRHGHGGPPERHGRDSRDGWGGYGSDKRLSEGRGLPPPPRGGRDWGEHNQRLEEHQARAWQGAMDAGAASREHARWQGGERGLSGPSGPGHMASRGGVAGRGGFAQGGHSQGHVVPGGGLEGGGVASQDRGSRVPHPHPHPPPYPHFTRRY
UniProt Q9UHR5, sequence (Q9UHR5 whole entry): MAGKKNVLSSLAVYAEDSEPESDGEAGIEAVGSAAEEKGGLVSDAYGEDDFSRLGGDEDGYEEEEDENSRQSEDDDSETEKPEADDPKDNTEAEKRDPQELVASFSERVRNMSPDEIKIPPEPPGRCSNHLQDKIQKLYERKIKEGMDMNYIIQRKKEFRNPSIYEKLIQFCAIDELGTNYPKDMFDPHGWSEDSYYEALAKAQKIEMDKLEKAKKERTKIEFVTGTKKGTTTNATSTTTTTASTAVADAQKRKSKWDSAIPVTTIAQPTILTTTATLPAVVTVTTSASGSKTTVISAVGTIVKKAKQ
UniProt Q8IZD6, sequence (Q8IZD6 whole entry): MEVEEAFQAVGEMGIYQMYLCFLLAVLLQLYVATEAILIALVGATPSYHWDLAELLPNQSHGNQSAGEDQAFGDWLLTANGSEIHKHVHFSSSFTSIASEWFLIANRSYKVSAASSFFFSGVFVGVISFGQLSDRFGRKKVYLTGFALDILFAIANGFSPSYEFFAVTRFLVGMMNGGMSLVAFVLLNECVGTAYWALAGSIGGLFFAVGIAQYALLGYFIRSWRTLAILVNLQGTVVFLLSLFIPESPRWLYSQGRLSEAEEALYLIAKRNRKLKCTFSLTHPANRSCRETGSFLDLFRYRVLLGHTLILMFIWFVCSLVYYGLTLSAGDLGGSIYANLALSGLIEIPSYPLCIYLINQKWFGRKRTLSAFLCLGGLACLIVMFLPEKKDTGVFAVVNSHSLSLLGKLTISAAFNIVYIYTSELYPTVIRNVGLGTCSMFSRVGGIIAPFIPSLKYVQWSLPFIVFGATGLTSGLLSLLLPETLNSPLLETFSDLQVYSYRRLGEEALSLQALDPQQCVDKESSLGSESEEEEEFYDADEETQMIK
UniProt Q86SQ7, sequence (Q86SQ7 whole entry, looked up): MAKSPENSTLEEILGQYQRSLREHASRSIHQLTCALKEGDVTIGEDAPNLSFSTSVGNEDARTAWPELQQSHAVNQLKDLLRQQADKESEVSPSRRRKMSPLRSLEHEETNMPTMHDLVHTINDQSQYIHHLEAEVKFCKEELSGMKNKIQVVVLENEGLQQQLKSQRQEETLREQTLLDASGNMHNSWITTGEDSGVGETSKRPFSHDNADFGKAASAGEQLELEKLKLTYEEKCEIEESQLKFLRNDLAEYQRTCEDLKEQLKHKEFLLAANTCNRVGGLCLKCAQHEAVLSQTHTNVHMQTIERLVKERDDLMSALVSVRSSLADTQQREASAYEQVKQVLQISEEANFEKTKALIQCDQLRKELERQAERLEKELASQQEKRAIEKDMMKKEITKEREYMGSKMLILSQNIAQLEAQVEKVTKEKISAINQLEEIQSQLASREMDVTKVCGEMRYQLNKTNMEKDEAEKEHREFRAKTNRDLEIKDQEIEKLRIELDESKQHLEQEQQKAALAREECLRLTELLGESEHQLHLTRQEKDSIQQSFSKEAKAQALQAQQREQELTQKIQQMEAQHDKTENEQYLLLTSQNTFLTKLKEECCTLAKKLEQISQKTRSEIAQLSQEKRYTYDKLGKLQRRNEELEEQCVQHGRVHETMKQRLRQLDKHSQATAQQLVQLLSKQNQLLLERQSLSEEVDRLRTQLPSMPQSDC
UniProt Q15637, sequence (Q15637 whole entry, looked up): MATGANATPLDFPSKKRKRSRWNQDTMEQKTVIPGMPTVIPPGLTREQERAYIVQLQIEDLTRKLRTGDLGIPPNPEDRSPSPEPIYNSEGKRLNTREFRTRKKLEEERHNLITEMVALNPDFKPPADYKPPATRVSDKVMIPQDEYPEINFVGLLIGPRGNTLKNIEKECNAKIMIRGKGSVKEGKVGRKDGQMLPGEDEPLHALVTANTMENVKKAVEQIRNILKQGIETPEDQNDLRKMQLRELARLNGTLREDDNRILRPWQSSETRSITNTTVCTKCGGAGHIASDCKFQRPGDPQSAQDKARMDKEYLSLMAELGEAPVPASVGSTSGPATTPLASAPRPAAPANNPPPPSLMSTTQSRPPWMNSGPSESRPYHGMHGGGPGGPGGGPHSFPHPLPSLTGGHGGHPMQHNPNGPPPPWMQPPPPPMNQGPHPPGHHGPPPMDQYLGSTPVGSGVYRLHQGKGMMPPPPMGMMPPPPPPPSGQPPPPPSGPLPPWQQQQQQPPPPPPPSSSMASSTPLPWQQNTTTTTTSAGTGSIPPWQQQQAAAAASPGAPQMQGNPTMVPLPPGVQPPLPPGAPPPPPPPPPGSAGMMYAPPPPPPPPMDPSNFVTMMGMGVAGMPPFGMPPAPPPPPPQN
UniProt Q01826, sequence (Q01826 whole entry, looked up): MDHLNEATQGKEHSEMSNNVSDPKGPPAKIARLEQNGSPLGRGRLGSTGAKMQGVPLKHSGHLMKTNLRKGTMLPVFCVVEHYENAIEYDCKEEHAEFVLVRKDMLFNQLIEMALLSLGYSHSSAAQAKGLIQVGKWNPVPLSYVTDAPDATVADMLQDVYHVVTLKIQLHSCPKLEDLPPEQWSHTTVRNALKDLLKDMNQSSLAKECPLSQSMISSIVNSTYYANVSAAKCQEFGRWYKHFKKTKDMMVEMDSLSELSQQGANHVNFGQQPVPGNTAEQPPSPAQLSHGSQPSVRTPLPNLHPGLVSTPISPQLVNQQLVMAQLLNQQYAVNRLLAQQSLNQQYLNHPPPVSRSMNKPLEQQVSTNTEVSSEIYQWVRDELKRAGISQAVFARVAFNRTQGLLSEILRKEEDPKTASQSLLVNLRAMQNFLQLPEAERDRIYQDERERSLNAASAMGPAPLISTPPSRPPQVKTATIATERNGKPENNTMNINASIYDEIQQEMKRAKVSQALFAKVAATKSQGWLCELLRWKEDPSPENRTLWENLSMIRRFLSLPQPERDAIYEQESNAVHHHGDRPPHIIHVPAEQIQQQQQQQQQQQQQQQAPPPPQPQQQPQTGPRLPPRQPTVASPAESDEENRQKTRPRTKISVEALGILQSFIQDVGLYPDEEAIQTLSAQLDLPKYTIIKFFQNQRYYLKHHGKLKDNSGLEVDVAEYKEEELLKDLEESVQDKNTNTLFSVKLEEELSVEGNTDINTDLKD
UniProt Q8NBX0, sequence (Q8NBX0 whole entry, looked up): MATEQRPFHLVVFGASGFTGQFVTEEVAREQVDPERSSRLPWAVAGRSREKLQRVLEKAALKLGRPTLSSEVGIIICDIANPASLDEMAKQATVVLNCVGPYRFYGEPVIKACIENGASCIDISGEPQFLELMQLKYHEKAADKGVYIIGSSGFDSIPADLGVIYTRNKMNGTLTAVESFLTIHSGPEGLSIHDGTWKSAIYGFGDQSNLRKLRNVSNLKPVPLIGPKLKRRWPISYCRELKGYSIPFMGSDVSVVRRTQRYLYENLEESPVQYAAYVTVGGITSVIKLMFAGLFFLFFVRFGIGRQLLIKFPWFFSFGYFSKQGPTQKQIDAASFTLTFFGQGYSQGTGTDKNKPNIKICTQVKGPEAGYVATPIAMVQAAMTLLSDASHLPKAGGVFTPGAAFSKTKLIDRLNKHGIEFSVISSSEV
UniProt Q9UBS8, sequence (Q9UBS8 whole entry, looked up): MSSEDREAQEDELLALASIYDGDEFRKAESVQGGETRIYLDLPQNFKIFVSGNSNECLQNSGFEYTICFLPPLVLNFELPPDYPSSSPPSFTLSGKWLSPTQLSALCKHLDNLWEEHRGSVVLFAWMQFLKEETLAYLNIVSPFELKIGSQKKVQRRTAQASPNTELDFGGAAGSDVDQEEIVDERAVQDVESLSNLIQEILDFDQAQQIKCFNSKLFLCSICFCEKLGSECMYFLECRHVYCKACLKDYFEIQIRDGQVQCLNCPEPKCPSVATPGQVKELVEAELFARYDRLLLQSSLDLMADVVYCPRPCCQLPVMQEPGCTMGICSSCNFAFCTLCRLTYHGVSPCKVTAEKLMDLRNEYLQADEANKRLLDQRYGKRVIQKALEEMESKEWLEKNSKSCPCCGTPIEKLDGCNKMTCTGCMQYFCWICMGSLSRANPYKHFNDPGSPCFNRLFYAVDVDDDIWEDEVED

Target	probe-labelled cysteine peptide fold change
RPL11_P62913_150_TGCIGAK (UniProt P62913)	-0.0968
SDCCAG8_Q86SQ7_236_CEIEESQLK (UniProt Q86SQ7)	0.069
SMNDC1_O75940_214_VGVGTCGIADKPMTQYQDTSK (UniProt O75940)	0.155
SLITRK4_Q8IW52_661_HEGLGNPDCGSMQLQLR (UniProt Q8IW52)	-0.281
SLC9A3R1_O14745_206_IVEVNGVCMEGK (UniProt O14745)	0.165
SMURF2_Q9HAU4_706_LFTIHQIDACTNNLPK (UniProt Q9HAU4)	-0.159
SEPT5_Q99719_278_LYPWGIVEVENQAHCDFVK (UniProt Q99719)	0.194
RNF14_Q9UBS8_350_LTYHGVSPCK (UniProt Q9UBS8)	-0.0421
SNRNP70_P08621_39_HHNQPYCGIAPYIR (UniProt P08621)	-0.0761
SMCHD1_A6NHR9_444_YHPFLYDRETYPDDPCFPSK (UniProt A6NHR9)	-0.159
SEC63_Q9UGP8_671_EQTLISMPYHVCTLK (UniProt Q9UGP8)	0.235
SEC63_Q9UGP8_295_KNEPPLTCPYSLK (UniProt Q9UGP8)	-0.404
SCCPDH_Q8NBX0_238_WPISYCR (UniProt Q8NBX0)	-0.242
SAFB2_Q14151_672_ERLQLECQR (UniProt Q14151)	-0.167
SEMA4A_Q9H3S1_547_GNPEWACASGPMSR (UniProt Q9H3S1)	-0.0882
SLC22A15_Q8IZD6_438_NVGLGTCSMFSR (UniProt Q8IZD6)	0.0942

Target	probe-labelled cysteine peptide fold change
RNF20_Q5VTR2_960_CNAAFGANDFHR (UniProt Q5VTR2)	0.279
SAE1_Q9UBE0_295_YCFSEMAPVCAVVGGILAQEIVK (UniProt Q9UBE0)	-0.252
SF1_Q15637_282_CGGAGHIASDCK (UniProt Q15637)	0.0635
SLC25A28_Q96A46_49_GAGGGEAGACRPPVR (UniProt Q96A46)	-0.368
SAP30BP_Q9UHR5_127_CSNHLQDK (UniProt Q9UHR5)	-0.0884
RNH1_P13489_199_DSPCQLEALKLESCGVTSDNCR (UniProt P13489)	-0.339
SART3_Q15020_182_DYICPNIWLEYGQYSVGGIGQK (UniProt Q15020)	0.208
RPS8_P62241_182_LLACIASRPGQCGR (UniProt P62241)	-0.207
SMYD3_Q9H7B4_261+263_DQYCFECDCFR (UniProt Q9H7B4)	-0.0235
RPS6_P62753_83_GHSCYRPR (UniProt P62753)	-0.077
SATB1_Q01826_91_GTMLPVFCVVEHYENAIEYDCKEEHAEFVLVR (UniProt Q01826)	-0.0836
SEMA4D_Q92854_370_PRPGACIDSEAR (UniProt Q92854)	-0.224
RPL7A_P62424_182_MGVPYCIIK (UniProt P62424)	0.17
SETD2_Q9BYW2_836_ISSNSFMNVHLESKPVICDSR (UniProt Q9BYW2)	0.115
RTN3_O95197-3_42_SCSSSCAVHDLIFWR (UniProt O95197)	-2.02
SLC39A10_Q9ULF5_598_NYLCIEEEK (UniProt Q9ULF5)	-0.213

same assay, conditions: 50 µM; THP-1; incubation time: 4 h

Target	probe-labelled cysteine peptide fold change
RPL11_P62913_150_TGCIGAK (UniProt P62913)	-0.152
SDCCAG8_Q86SQ7_236_CEIEESQLK (UniProt Q86SQ7)	-0.322
SMNDC1_O75940_214_VGVGTCGIADKPMTQYQDTSK (UniProt O75940)	-0.732
SLITRK4_Q8IW52_661_HEGLGNPDCGSMQLQLR (UniProt Q8IW52)	-0.498
SLC9A3R1_O14745_206_IVEVNGVCMEGK (UniProt O14745)	-0.0744
SMURF2_Q9HAU4_706_LFTIHQIDACTNNLPK (UniProt Q9HAU4)	-0.59
SEPT5_Q99719_278_LYPWGIVEVENQAHCDFVK (UniProt Q99719)	0.135
RNF14_Q9UBS8_350_LTYHGVSPCK (UniProt Q9UBS8)	-0.206
SNRNP70_P08621_39_HHNQPYCGIAPYIR (UniProt P08621)	-0.168
SMCHD1_A6NHR9_444_YHPFLYDRETYPDDPCFPSK (UniProt A6NHR9)	-0.206
SEC63_Q9UGP8_671_EQTLISMPYHVCTLK (UniProt Q9UGP8)	0.336
SEC63_Q9UGP8_295_KNEPPLTCPYSLK (UniProt Q9UGP8)	-1.57
SCCPDH_Q8NBX0_238_WPISYCR (UniProt Q8NBX0)	-1.65
SAFB2_Q14151_672_ERLQLECQR (UniProt Q14151)	-0.742
SEMA4A_Q9H3S1_547_GNPEWACASGPMSR (UniProt Q9H3S1)	-0.865
SLC22A15_Q8IZD6_438_NVGLGTCSMFSR (UniProt Q8IZD6)	-0.0742

Target	probe-labelled cysteine peptide fold change
RNF20_Q5VTR2_960_CNAAFGANDFHR (UniProt Q5VTR2)	0.358
SAE1_Q9UBE0_295_YCFSEMAPVCAVVGGILAQEIVK (UniProt Q9UBE0)	0.0287
SF1_Q15637_282_CGGAGHIASDCK (UniProt Q15637)	-0.0325
SLC25A28_Q96A46_49_GAGGGEAGACRPPVR (UniProt Q96A46)	-0.406
SAP30BP_Q9UHR5_127_CSNHLQDK (UniProt Q9UHR5)	-0.31
RNH1_P13489_199_DSPCQLEALKLESCGVTSDNCR (UniProt P13489)	-1.17
SART3_Q15020_182_DYICPNIWLEYGQYSVGGIGQK (UniProt Q15020)	0.164
RPS8_P62241_182_LLACIASRPGQCGR (UniProt P62241)	-0.296
SMYD3_Q9H7B4_261+263_DQYCFECDCFR (UniProt Q9H7B4)	-0.599
RPS6_P62753_83_GHSCYRPR (UniProt P62753)	0.137
SATB1_Q01826_91_GTMLPVFCVVEHYENAIEYDCKEEHAEFVLVR (UniProt Q01826)	-0.32
SEMA4D_Q92854_370_PRPGACIDSEAR (UniProt Q92854)	-1.22
RPL7A_P62424_182_MGVPYCIIK (UniProt P62424)	-0.0867
SETD2_Q9BYW2_836_ISSNSFMNVHLESKPVICDSR (UniProt Q9BYW2)	0.0162
RTN3_O95197-3_42_SCSSSCAVHDLIFWR (UniProt O95197)	-1.97
SLC39A10_Q9ULF5_598_NYLCIEEEK (UniProt Q9ULF5)	-0.202
